FPR ligand: human FPR ligand, with FPRL1 counter-screen | 0.74% of 24,000 active | FPR-expressing cells, fluorescent ligand binding, flow cytometry | AID 440 | P21462 | inhibition, % (test concentration not listed);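 further: 0% = buffer wells and 100% = receptor blocker peptide wells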
FPRL1 binder: ligands of human FPRL1, also counter-screen for FPR ligands. P25090. FPRL1-expressing cells, fluorescent ligand binding inhibition, flow cytometry. inhibition, % (test concentration not listed). 0.3% of 24,000 active;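 further: 0% = buffer alone and 100% = receptor blocker peptide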
Target sequence (P25090 whole entry, looked up): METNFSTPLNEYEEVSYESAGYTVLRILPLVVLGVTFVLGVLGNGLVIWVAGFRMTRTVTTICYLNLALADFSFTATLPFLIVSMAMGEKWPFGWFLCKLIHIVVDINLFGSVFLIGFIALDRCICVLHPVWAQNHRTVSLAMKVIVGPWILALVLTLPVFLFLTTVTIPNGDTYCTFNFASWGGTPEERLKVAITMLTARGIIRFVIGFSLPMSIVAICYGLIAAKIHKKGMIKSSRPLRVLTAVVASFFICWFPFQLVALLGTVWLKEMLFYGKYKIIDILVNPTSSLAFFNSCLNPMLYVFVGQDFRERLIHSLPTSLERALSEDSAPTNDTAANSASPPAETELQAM
QS inhibitor: inhibitors of bacterial quorum sensing in S. aureus; inhibition, % at 2 µM; 0.3% of 24,000 active; S. aureus RN6390 RNAIII-GFP reporter, AIP-induced, flow cytometry 3 h;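 active means share of bacteria positive for the green fluorescent reporter and its mean brightness both inhibited by 50% or more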;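 further: 0% = AIP-stimulated control and 100% = unstimulated bacteria without AIP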
An asterisk follows results filed as active; ? = inconclusive; · = not tested or not shown. An excerpt weighted towards active compounds, which were near 1.2% of everything screened. Unless noted, no stated cut-off is given here; in the data, active means inhibition above about 30%; inconclusive means no clear call, values can overlap the other calls; inactive means below that.

SMILES	FPR ligand	FPRL1 binder	QS inhibitor
COc1cc(NC(=O)c2ccc(COCC(F)(F)F)o2)cc(OC)c1OC	-7	2	2
CCN1CCCC1CNC(=O)c1cc2c(C)nc3ccccc3c2o1 (configuration not stated)	2	4	-3
COc1ccc2nc(NC(=O)C(NS(=O)(=O)c3cccc4nsnc34)C(C)C)sc2c1 (configuration not stated)	·	·	-2
COc1ccc(CN(C(=O)c2ccccc2OC)C2CCS(=O)(=O)C2)cc1 (configuration not stated)	51*	51*	-1
Cn1c(=O)oc2cc(S(=O)(=O)N3CCC(C(=O)NCc4cccs4)CC3)ccc21	1	6	-3
Cc1c(C(=O)NCc2ccc3c(c2)OCO3)oc2ccc(S(=O)(=O)N3CCC(C)CC3)cc12	-2	11	0
O=C(C1=C(O)C(=O)N(CCN2CCOCC2)C1c1ccccc1)c1cccs1 (configuration not stated)	44*	28	·
CCOC(=O)CCC(=O)O[C@H]1[C@H](O[C@@H]2[C@@H](C)[C@H](O[C@H]3C[C@@](C)(OC)[C@@H](O)[C@H](C)O3)[C@@H](C)C(=O)O[C@H](CC)[C@@](C)(O)[C@H](O)[C@@H](C)C(=O)[C@H](C)C[C@@]2(C)O)O[C@H](C)C[C@@H]1N(C)C	0	-2	52*
COc1ccc(-n2c(Cc3cccn3C)nnc2SCC(=O)Nc2ccc(Cl)cc2)cc1	56*	1	19
Cc1nc2c(-c3ccc(F)cc3)c(C)nn2c(C)c1CCC(=O)NC(C)CCc1ccco1 (configuration not stated)	44*	-6	17
COc1ccccc1Oc1c(C)oc2c(CN3CCN(CCO)CC3)c(O)ccc2c1=O	-6	1	·
CCC(Sc1nc2ccccc2c(=O)n1CC1CCCO1)C(=O)NCc1cccnc1 (configuration not stated)	1	2	-4
O=C(Cc1coc(-c2ccc(F)cc2)n1)N1CCOCC1	-3	-2	-4
CCOc1ccc(C2C(C(=O)c3ccco3)=C(O)C(=O)N2Cc2cccnc2)cc1OC (configuration not stated)	12	-2	·
CCCc1cc(C(=O)Nc2sc(C)c(CC)c2C#N)no1	13	-3	6
CC(C)N=c1cc2n(-c3ccc(Cl)cc3)c3ccccc3nc-2cc1Nc1ccc(Cl)cc1	8	18	70*
OC(CN1CCN(c2ccccc2)CC1)c1ccc2c(c1)CCN2 (configuration not stated)	-2	4	-2
O=C1C2ON(c3ccccc3)C(c3cccnc3)C2C(=O)N1c1ccccc1 (configuration not stated)	23	5	-1
Cc1cccc(N2CCN(C(=O)c3cc4c(C)nc5ccccc5c4o3)CC2)c1C	4	6	6
Cc1ccc(C)c(Cn2c(=O)c3c(nc4n3CCN4Cc3ccco3)n(C)c2=O)c1	8	0	9
Cc1sc(NC(=O)CSc2nc(N)n(CC(=O)c3ccccc3)n2)c(C#N)c1C	-4	0	-2
COc1ccc(Nc2nc(-c3sc(N)nc3C)cs2)cc1	-7	3	56*
COc1ccc(OC)c(C2C(C(=O)c3ccc(C)o3)=C(O)C(=O)N2CCCN2CCOCC2)c1 (configuration not stated)	2	-2	·
CCSc1nnc(NC(=O)CSc2nc3c(c(=O)n2-c2ccccc2OC)SCC3)s1	6	1	6
Cc1cccc(N2CCN(C(=O)C3CCCN(S(=O)(=O)c4cccc5cccnc45)C3)CC2)c1C (configuration not stated)	3	5	1
SMILES	FPR ligand	FPRL1 binder	QS inhibitor
Cc1cc(-c2ccccc2)n2ncc(C#N)c2n1	-3	-3	-2
Cn1c(=O)oc2cc(S(=O)(=O)N3CCC(C(=O)NCC4COc5ccccc5O4)CC3)ccc21 (configuration not stated)	31*	20	-2
Cc1ccccc1-c1nc(CN2CCC(C(=O)NCCCN3CC(C)CC(C)C3)CC2)c(C)o1 (configuration not stated)	1	3	8
C=CCOc1cccc(C2C(C(=O)c3ccco3)=C(O)C(=O)N2Cc2ccncc2)c1 (configuration not stated)	13	-8	·
COc1ccc(CCNC(=O)C2CCN(S(=O)(=O)c3cc(OC)ccc3OC)CC2)cc1	1	-1	4
COc1ccc(-c2cn3cccnc3n2)cc1NC(=O)CC(C)C	3	40*	-5
O=C(CN1CCN(c2ccccn2)CC1)Nc1cc(C(F)(F)F)ccc1Cl	-9	-2	-4
CCOC(=O)C1=C(C)NC(C)=C(C(=O)OC)C1c1cccc(Cl)c1Cl (configuration not stated)	-4	-5	54*
CCOC(=O)c1c(NC(=O)c2cc(C3CC3)on2)sc2c1CCCC2	10	58*	-2
COCCCN1C(=O)C(O)=C(C(C)=O)C1c1ccccn1 (configuration not stated)	7	-3	0
O=S(=O)(NCCOCC(F)(F)F)c1ccc2oc3ccccc3c2c1	3	-9	4
Cc1ccc(S(=O)(=O)c2c(C)nn(C(C)(C)C)c2OC(=O)C(C)(C)C)cc1	1	6	-13
CCOC(=O)Cn1c(=O)oc2cc(S(=O)(=O)Nc3ccc(N(CC)CC)cc3C)ccc21	-48	?	90*
Cc1ccc(CN2CCN(CC(=O)NCc3ccc(Cl)cc3)C2=O)cc1	2	9	20
COc1ccccc1C1/C(=C(/O)c2ccccc2)C(=O)C(=O)N1CC(C)O (configuration not stated)	42*	-3	-1
C=CCOc1cccc(C2C(C(=O)c3ccco3)=C(O)C(=O)N2CCN2CCOCC2)c1 (configuration not stated)	63*	-2	·
Cc1nnc(SCC(C)C)[nH]c1=O	-4	0	-2
CCOCC(=O)Nc1ccc(-c2cn3cccnc3n2)cc1	2	2	10
COc1ccc(-c2cn3cccnc3n2)cc1NC(=O)c1ccc(Br)o1	3	10	0
CC(=O)Oc1c(S(=O)(=O)c2ccc(C)cc2)c(C)nn1C(C)(C)C	-4	-5	78*
COc1ccc(-c2cc(C(F)(F)F)nc(N3CCOCC3)n2)cc1OC	-12	23	3
CCCOc1ccc(C2C(C(=O)c3ccco3)=C(O)C(=O)N2CCCn2ccnc2)cc1 (configuration not stated)	55*	-5	·
COc1ccc(C2C(C(=O)c3cccs3)=C(O)C(=O)N2c2nncs2)cc1 (configuration not stated)	19	-5	·
COc1cccc(NC(=O)CCSc2nnc3scc(-c4ccccc4)n23)c1	11	-10	-3
Cc1cc(S(=O)(=O)N2CCN(c3ncccn3)CC2)ccc1-n1cnnn1	-18	0	0
CCOC(=O)c1nnn(-c2nonc2N)c1CN(C)Cc1ccccc1	3	8	-3
CCCCn1c(NC(C)=O)c(C#N)c2nc3ccccc3nc21	66*	4	·
N#Cc1c(-c2ccccc2)nc(N2CCCCCC2)[nH]c1=O	0	-1	-1
CCOc1cc(C2NC(=O)N(C)C(C)=C2C(=O)OC)cc(Br)c1O (configuration not stated)	-6	-12	-2
